Rab9 prom act – activators of Rab9 promoter; hit rate 2.8% among 320,000; Potency, µM (doses to about 9.22 µM), for inactives: at the highest dose activation, negative = inhibition, usual class: activators; Huh7 Rab9 promoter-luciferase reporter, luminescence, 24 h; also: % of control where 0% means no effect; nearly all actives have a fitted effect of over 60% in size
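Steps: seed 1500 Huh7 Rab9-luc cells per well, rest 2 h at 37 °C; add compound in DMSO; incubate 24 h; add luciferase reagent, 10 min ambient; read luminescence.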
ELG1 genotox – inducers of genotoxicity in HEK293T ELG1-luciferase cells. HEK293T ELG1-luciferase reporter, luminescence, 16 h. Potency, µM (highest dose often 46 µM), inactives show top-dose activity change, positive = activation, hits mostly activators. hit rate 1.3% among 330,000. AID 504466; also: % of control where 0% means no effect; nearly all actives have a fitted effect of over 60% in size
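Cells (2,000/well) expressing the ELG1-luciferase fusion are dosed by pin tool and kept 16 hr at 37 °C, 5% CO2. Signal comes from ONE-Glo luciferase reagent after 30 min at room temperature.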
FLuc modulator – firefly luciferase modulation, counter-screen for miR-21 project; purified FLuc, Km substrates, luminescence inhibition; Potency, µM (doses to about 57.5 µM), without a hit: top-dose activity change, negative = inhibition, usual class: inhibitors; hit rate 6.9% among 360,000; AID 588342;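 also: plate controls were vehicle for no effect and reference inhibitor for full effect; nearly all actives have a fitted effect of over 55% in size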
Target sequence (P08659 whole entry, looked up): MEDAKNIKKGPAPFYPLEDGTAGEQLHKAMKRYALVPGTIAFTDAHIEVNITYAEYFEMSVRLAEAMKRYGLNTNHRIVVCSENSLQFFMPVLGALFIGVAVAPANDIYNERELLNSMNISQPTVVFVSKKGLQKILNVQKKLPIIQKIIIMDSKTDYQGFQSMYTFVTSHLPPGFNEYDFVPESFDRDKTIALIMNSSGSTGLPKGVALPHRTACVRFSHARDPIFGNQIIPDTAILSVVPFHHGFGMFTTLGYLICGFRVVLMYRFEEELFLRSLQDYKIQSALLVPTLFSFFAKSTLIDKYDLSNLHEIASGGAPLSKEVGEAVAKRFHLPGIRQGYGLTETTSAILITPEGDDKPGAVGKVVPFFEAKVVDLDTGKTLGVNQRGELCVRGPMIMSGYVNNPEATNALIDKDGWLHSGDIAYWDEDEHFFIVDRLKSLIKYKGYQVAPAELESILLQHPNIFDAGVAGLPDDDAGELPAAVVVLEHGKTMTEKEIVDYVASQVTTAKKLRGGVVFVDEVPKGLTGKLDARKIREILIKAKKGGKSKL
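Purified P. pyralis luciferase, 10 nM final, with Km-level 10 uM D-luciferin and 10 uM ATP in 50 mM Tris acetate pH 7.5, 10 mM Mg acetate, 0.01% Tween-20, 0.05% BSA; 6-point qHTS titration about 60 µM downward; luminescence read.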
SMN2 splice up – increases expression of the SMN2 splice variant; HEK293 SMN2-luciferase splicing reporter, luminescence, 30-36 h; Potency, µM (highest dose often 46.1 µM), inactives show at the highest dose activity change, positive = activation, actives largely listed as activators; hit rate 2.8% among 210,000; also: % of control where 0% means no effect; nearly all actives have a fitted effect of over 55% in size
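qHTS luciferase splicing reporter: luminescence rises when SMN2 exon 7 is included in transfected HEK293 cells. Compound exposure lasted 30-36 h at 37C, with 4.5 mM final sodium butyrate as control, followed by a ONE-Glo read.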
NPC1 promoter act – NPC1 promoter activation | Huh7 NPC1 promoter luciferase reporter, 24 h | Potency, µM (titrated, usually from 9.22 µM), for the others: at the top dose activation, usual class: activators | hit rate 2.4% among 320,000 | AID 485313; also: % of control where 0% means no effect; nearly all actives have a fitted effect of over 60% in size
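In 1536-well qHTS, Huh7 cells harboring an NPC1 promoter–luciferase construct received compound for 24 h; activation was quantified by luminescence following luciferase reagent addition.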
Luc counter – Kinase-Glo luciferase inhibition (counter-screen) | Kinase-Glo luciferase, ATP luminescence, 8 min | Potency, µM (titrated, usually from 38.3 µM), without a hit: at the highest dose activity change, negative = inhibition, most hits filed as inhibitors | hit rate 0.28% among 200,000 | AID 1379; also: % is scaled to controls: 0 for no effect and ±100 for the full control effect; nearly all actives have a fitted effect of over 60% in size
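Substrate mix (final 50 mM imidazole pH 7.2, 50 mM KCl, 7 mM MgCl2, 10 uM ATP, 0.01% Tween 20, 0.05% BSA) plus pin-tool compound, then Kinase-Glo detection mix; 8 min ambient, luminescence read.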
* hit, by the source's call; ? = inconclusive; nt = no result given; [ ] = remark or other dose. The list is not random: actives were taken first. Their share in the collection is about 7.3%. Calls follow the shape of the dose curve; as a rule, active = well fitted curve in the direction sought with a large enough effect; inconclusive = small, poorly fitted or top-dose-only effect, or another doubt; inactive = no such curve, though single readings can be large; an effect the other way counts as inactive or inconclusive. Potency is read from the fitted curve at half-maximal effect.

SMILES	Rab9 prom act	ELG1 genotox	FLuc modulator	SMN2 splice up	NPC1 promoter act	Luc counter
O=S(=O)(c1cccc(-c2nnc(SCc3nc4ccccc4s3)o2)c1)N1CCOCC1	?	6%	19µM*	0%	?	-2%
Cc1nn(CC(=O)NCc2ccc(F)cc2)c2ccccc12	nt	nt	-8%	nt	nt	nt
CC(C)(C)OC(=O)N1CCC(c2c(C(=O)NC3CCN(Cc4ccccc4)CC3)cnn2-c2ccc(F)cc2F)CC1	nt	nt	-2%	nt	nt	nt
N#C/C(=C\N1CCNC1=S)C(=O)c1ccc2ccccc2c1	nt	nt	nt	-1%[9.22 µM]	nt	-5%[7.66 µM]
COc1ccc(-c2nc(C)c(CCNC(=O)c3ccc(F)c(F)c3)s2)cc1	nt	nt	21µM*	nt	nt	nt
O=C(Nc1nc2ccsc2c(=O)s1)c1ccc(F)cc1Cl	0.56µM*	9.2µM*	0.54µM*	nt	0.71µM*	nt
COC(=O)c1cccc(NC(=S)NCc2ccc(Cl)cc2)c1	-2%	-3%	5%	17%	1%	1%
CCOC(=O)c1cccc(NC(=O)CCc2c(C)nc3c4cccnc4nn3c2C)c1	nt	nt	-2%	?	nt	nt
Cc1ccc(/C=N/NC(=O)c2ccc3ccccc3c2)s1	-11%	?	27µM*	nt	-20%	nt
CC(=O)c1cccc(N/C=C\C(=O)c2ccc(C)cc2)c1	0.79µM*	2.6µM*	0.3µM*	6.3µM*	0.79µM*	-5%
Cc1ccc2[nH]c(=O)c(CN(Cc3ccccc3)C(=S)NCCCN(C)C)cc2c1	0.32µM*	0.73µM*	0.76µM*	nt	0.32µM*	13µM*
COc1cc(/C=C(\C#N)C(=O)Nc2cccc(C(=O)O)c2)ccc1OCc1ccc(F)cc1	-1%	21µM*	-14%	nt	-1%	nt
CCCCC(=O)Nc1cccc(NC(=O)c2ccc3c(c2)OCO3)c1	2%	0%	19µM*	?	3%	-6%
Cc1cccc(Oc2ccc(NC(=O)CCC(=O)OCC(=O)c3ccc(Br)cc3)cc2)c1C	nt	nt	-10%	-4%	nt	nt
CSC1=NNC(c2ccc(C(C)(C)C)cc2)=NN1	?	19%	12µM*	nt	?	nt
N#CCCn1cc(/C=N/NC(=O)c2ccncc2)c(-c2ccccc2)n1	0%	-1%	10%	10%	-3%	7%
O=c1c2cn[nH]c2[nH]c(=S)n1-c1ccccc1F	?	6.5µM*	1.2µM*	14µM*	2.8µM*	-7%
Cc1ccc(C(=O)Nc2ccccc2C(=O)O)cc1S(=O)(=O)N1CCCCCC1	nt	nt	0.95µM*	?	nt	nt
COc1cccc(CNc2sc3c(c2C(=O)Nc2ccc(OC)cc2OC)CCC3)c1	nt	nt	-17%	nt	nt	nt
O=C1C2C3C=CC(CC3)C2C(=O)N1c1ccc(Cl)cc1 (centres undefined)	2%	0%	-22%	nt	5%	nt
COc1ccc(-n2ccn(CC(=O)NCCc3ccccc3)c(=O)c2=O)cc1OC	nt	nt	0%	nt	nt	nt
O=C(Oc1ccccc1F)c1nc(SCc2ccccc2F)ncc1Cl	nt	nt	-16%	7%	nt	nt
O=C(/C=C/c1ccc(Cl)cc1Cl)c1ccc[nH]1	22%	?	2.7µM*	7%	13%	-3%
Clc1ccc(Cn2ccc(C3CC3)n2)cc1	-29%	14%	?	nt	8%	-2%
CC(=O)c1ccc(NC(=O)c2cc(-c3ccc4c(c3)OCO4)on2)cc1	nt	nt	-2%	6%	nt	nt
SMILES	Rab9 prom act	ELG1 genotox	FLuc modulator	SMN2 splice up	NPC1 promoter act	Luc counter
Cc1ccc(NCC(=O)N/N=C/c2cc3ccccc3nc2Cl)cc1	-4%	5%	15µM*	-6%	-2%	-7%
Cc1ccc(OC(C)C(=O)Nc2cc(C)on2)cc1 (centres undefined)	-1%	-8%	19µM*	nt	-1%	nt
Cn1c(/C(C#N)=C/c2ccc(C(F)(F)F)cc2)nc2ccccc21	nt	nt	6.7µM*	-10%	nt	nt
CN1CCN(C(=O)Cn2c(-c3cccs3)cc3ccccc32)CC1	nt	nt	-2%	nt	nt	nt
Cc1cc(=O)n(Cc2ccccc2Cl)c2c1c(C)nn2-c1ccccc1	nt	nt	-1%	nt	nt	nt
O=C(COc1ccccc1)Nc1nnc(-c2ccc3c(c2)CCCC3)o1	?	18µM*	?	?	?	1%
O=C(O)c1cc(-c2ccc(C(F)(F)F)cc2)nc2n[nH]c(-c3ccccc3)c12	nt	nt	3µM*	nt	nt	nt
CN(C)/C=N/C(=S)Nc1ccc(Cl)cc1	?	?	13µM*	11µM*	30%	-2%
O=C(COC(=O)c1ccc(Br)cc1)Nc1cccnc1Cl	-4%	4%	-3%	nt	-1%	nt
Cc1cccc(CN2CCN(CC(=O)NCCc3ccc(Cl)cc3)C2=O)c1	nt	nt	-6%	-4%	nt	nt
Cn1c(=O)c2c(nc(NN=C3CCCCC3)n2C)n(C)c1=O	-2%	0%	?	-49%	3%	11µM*
Cc1nn2cc(-c3ccc(OC(C)C)cc3)nc2s1	nt	nt	1.3µM*	6%	nt	nt
Cc1cccc(SCC(=O)Nc2ccc3c(c2)OCCO3)c1	4µM*	-1%	?	nt	2µM*	nt
CCOC(=O)COc1ccc2c(=O)c(-c3ccccc3)coc2c1	-5%	2%	17µM*	nt	-1%	nt
O=C(COc1cc2oc(=O)cc(-c3ccccc3)c2cc1Cl)NCC1CCC(C(=O)O)CC1 (centres undefined)	-4%	9%	?	nt	2%	nt
N/C(=N\OC(=O)CCCc1ccccc1)c1cccc([N+](=O)[O-])c1	0%	0%	?	13%	-1%	4%
CN1C(=O)c2ccccc2Sc2ccc(NC(=O)NCc3cccc(Cl)c3)cc21	nt	nt	3%	nt	nt	nt
O=C(Nc1ccc(C(F)(F)F)cc1)c1ccccc1	2.5µM*	18%	?	nt	2.8µM*	nt
COc1cccc(NC(=O)C(=O)N2CCOCC2)c1	?	?	19µM*	13µM*	24%	?
Nc1ccc(C(=O)Nc2cccc(NC(=O)c3ccc(N)cc3)c2)cc1	21%	7%	11µM*	nt	4%	nt
Cc1cc(C)c(NC(=O)c2cc(C)nc3c2c(C)nn3-c2cccc(F)c2)c(C)c1	nt	nt	2%	nt	nt	nt
Cc1ccc(S(=O)(=O)c2cnc(SCC(=O)Nc3ccc4c(c3)OCCO4)[nH]c2=O)cc1	nt	nt	11µM*	-3%	nt	nt
O=C1C(c2ccnc3ccccc23)=C(O)c2ccccc21	?	?	0.11µM*	0.4µM*	2.5µM*	?
CCOc1ccccc1NC(=O)Cn1nnc2sc3c(c2c1=O)CCC(C(C)(C)C)C3 (centres undefined)	nt	nt	-2%	-14%	nt	nt
CCOC(=O)Cn1c(=O)n(CC2CCCO2)c2nc(-c3c(F)cccc3Cl)nc(C(N)=O)c21 (centres undefined)	nt	nt	4%	nt	nt	nt
CC(C)OCCCNC(=O)c1ccc(CSc2nc3cccnc3n2Cc2ccccc2)cc1	nt	nt	-13%	nt	nt	nt
O=C(NC1CCCCC1)c1cc(Nc2cccc(C(F)(F)F)c2)nc2ccccc12	nt	nt	-4%	nt	nt	nt

Screens as filed in PubChem BioAssay.
